Results filed as inconclusive are left out. Entries that show only a call come without a potency. The source made the active and inactive calls. Calls follow the shape of the dose curve; as a rule, active = well fitted inhibition curve with a large enough effect in the repeat runs; inconclusive = weak or mixed curves; inactive = flat fitted curve, though single readings scatter.
Assay: qHTS assay to identify small molecule HDAC inhibitors (AID 1259364); also: nearly all actives have a fitted effect of over 45% in size
Conditions: HCT-116 HDAC-Glo I/II luminescence, 2 h; series mostly up to 92.4 µM
Source text: U.S. Tox21 Program National Center for Advancing Translational Sciences [NCATS] NIH Chemical Genomics Center [NCGC] U.S. Environmental Protection Agency [EPA] National Institutes of Environmental Health Sciences [NIEHS] National Toxicology Program [NTP] U.S. Food and Drug Administration [FDA] Tox21 Assay Overview: Histone deacetylases (HDACs) are a group of epigenetic enzymes that regulate gene expression by histone deacetylation. HDACs are capable of introducing epigenetic modifications and such aberrations contribute to the onset and progression of several human diseases, thus making HDACs a popular therapeutic target. For identifying endogenous class I/II HDAC inhibitors a homogenous, luminogenic HDAC I/II cell based assay was used to measure the relative activity of class I and II HDACs from cells. Wild type HCT-116 cells were used to screen Tox21 libraries for identifying class I/II HDAC inhibitors.
Tox21 Assay Protocol Summary: HCT-116 cells were dispensed at 1,500 per well in 5uL of culture medium into white solid bottom 1536-well plates (Greiner Bio-One, Monroe, NC) using a Multidrop Combi (Thermo Scientific, Waltham, MA) dispenser. The assay plates were incubated at 37 C and 5% CO2 for an overnight, and then 23nL of compounds dissolved in DMSO and positive control were transferred using a Pintool station (Wako, San Diego, CA). The assay plates were incubated at 37C and 5% CO2 for 2hr. After compound treatment, 4uL of HDAC-Glo reagent (Promega Corporation, Madison, WI) was added to each well of the assay plates using Flying Reagent Dispenser (FRD, Aurora Discovery, San Diego, CA) and incubated the assay plates at room temperature for 30min. The luminescence signal was quantified using a ViewLux plate reader (Perkin Elmer, Shelton, CT).
Potency is read from the fitted curve at half-maximal effect.

Structure (SMILES) | Potency
NC(=O)CC[C@@H]1NC(=O)[C@H](Cc2ccccc2)NC(=O)[C@H](Cc2ccc(O)cc2)NC(=O)CCSSC[C@@H](C(=O)N2CCC[C@H]2C(=O)N[C@@H](CCCN=C(N)N)C(=O)NCC(N)=O)NC(=O)[C@H](CC(N)=O)NC1=O | inactive
Oc1ccc(C2(c3ccc(O)cc3)CC3CC2C2CCCC32)cc1 (stereo not given) | inactive
CCC1=C[C@@H]2CN(C1)Cc1c([nH]c3ccccc13)[C@@](C(=O)OC)(c1cc3c(cc1OC)N(C)[C@H]1[C@@](O)(C(=O)OC)[C@H](OC(C)=O)[C@]4(CC)C=CCN5CC[C@]31[C@@H]54)C2 | inactive
ON=C1CCCC1 | inactive
OCCN1CCN(CC/C=C2/c3ccccc3Sc3ccc(C(F)(F)F)cc32)CC1 | inactive
CCCCCCCCCCCC[N+](C)(C)CCCCCCCCCCCC | inactive
C=CC(=O)OCCn1c(=O)n(CCOC(=O)C=C)c(=O)n(CCOC(=O)C=C)c1=O | inactive
O=c1c(-c2ccccc2)c1-c1ccccc1 | inactive
COc1ccc(CN2CCN(C(c3ccc(F)cc3)c3ccc(F)cc3)CC2)c(OC)c1OC | inactive
O=C1c2ccccc2Cc2ccccc21 | 6.16 µM (active)
Cc1cc(O)c(Cl)c(C)c1Cl | inactive
C[C@@H]1C[C@H]2[C@@H]3CCC4=CC(=O)C=C[C@]4(C)[C@@]3(Cl)[C@@H](O)C[C@]2(C)[C@@]1(OC(=O)c1ccco1)C(=O)CCl | inactive
CCCN(CCC)C(=O)C(CCC(=O)OCCCN1CCN(CCOC(=O)Cc2c(C)n(C(=O)c3ccc(Cl)cc3)c3ccc(OC)cc23)CC1)NC(=O)c1ccccc1 (stereo not given) | inactive
CC1=NC(C)OC1C (stereo not given) | inactive
CCCCCCCCCCCCCCCS(=O)(=O)Oc1ccccc1 | inactive
O=C(OCC(COC(=O)c1ccccc1)(COC(=O)c1ccccc1)COC(=O)c1ccccc1)c1ccccc1 | inactive
COC(=O)c1cc(Cl)ccc1OC | inactive
NC(=O)C1(N2CCCCC2)CCN(CCCN2c3ccccc3CCc3ccc(Cl)cc32)CC1 | inactive
CCCC(=O)OC[C@@H](OC(=O)CCC)[C@@H](OC(=O)CCC)[C@H](Cn1c2nc(=O)[nH]c(=O)c-2nc2cc(C)c(C)cc21)OC(=O)CCC | inactive
Cc1cccc(CN2CCN(C(c3ccccc3)c3ccc(Cl)cc3)CC2)c1 (stereo not given) | inactive

Structure (SMILES) | Potency
Cc1[nH]nc2c1N=C(c1ccccc1Cl)c1cc([N+](=O)[O-])ccc1N2 | inactive
C[C@]12CCC(=O)C=C1CC[C@@H]1[C@@H]2[C@@H](O)C[C@@]2(C)[C@H]1CC[C@]2(O)C(=O)COC(=O)CCC(=O)O | inactive
CC(C)(C)C(=O)OCOC(=O)[C@@H]1N2C(=O)[C@@H](NC(=O)[C@H](N)c3ccccc3)[C@H]2SC1(C)C | inactive
N#CC1(c2ccc(F)cc2)CCC(=O)CC1 | inactive
CCCCCCCCCCCCc1ccc(O)cc1 | inactive
Cc1cccc2c1cc1ccc3cccc4ccc2c1c34 | inactive
Cc1cc(O)c(C(C)(C)C)cc1C(C)(C)C | inactive
O=C(OCC1CO1)C1CCCCC1C(=O)OCC1CO1 (stereo not given) | inactive
Cc1cc(C2CCCCC2)n(O)c(=O)c1 | inactive
CC[C@@]1(O)C(=O)OCc2c1cc1n(c2=O)Cc2cc3c(CN(C)C)c(O)ccc3nc2-1 | inactive
C=C(C)C(=O)OCC[N+](C)(C)C | inactive
Cc1cc(O)c(C(C)(C)C)cc1Sc1cc(C(C)(C)C)c(O)cc1C | inactive
C/C=C(\C)C(=O)OCc1ccccc1 | inactive
Cc1ccc(O)c(C(C)(C)C)c1 | inactive
Cc1ccc2oc(CN(Cc3ccccc3)C(=O)Nc3c(F)cc(F)cc3F)c(-c3ccc(Cl)cc3)c2c1 | inactive
CCN(C(=O)c1cc(C)cc(OC[C@H](C)Nc2ccncc2)c1)C(C)C | inactive
Cc1onc(-c2ccccc2Cl)c1C(=O)N[C@@H]1C(=O)N2[C@@H]1SC(C)(C)[C@@H]2C(=O)O | inactive
COc1cc(-c2ccc(N=C=O)c(OC)c2)ccc1N=C=O | inactive
CN1CCC(Nc2ncc3ncnc(Nc4ccc(F)c(Cl)c4)c3n2)CC1 | inactive
CN(C)c1ccc(C2(c3ccc(N(C)C)cc3)OC(=O)c3cc(N(C)C)ccc32)cc1 | inactive

Reference: PubChem BioAssay (Tox21)
